# Results filed as inconclusive are left out. The source made the active and inactive calls. Calls come from the whole dose curve; as a rule, active = well fitted activation curve with a large enough effect; inconclusive = small, poorly fitted or top-dose-only effect; inactive = no such curve, though single readings can be large or run the other way.
# Molecular target: Cellular tumor antigen p53 (Homo sapiens) (UniProt P04637)
# Test: Confirmatory qHTS for small molecule compounds that upregulate eGFP-tagged delta133p53alpha (in C-terminal) cells.
# Settings: delta133p53alpha-eGFP (C-terminal) reporter cells, GFP fluorescence upregulation; series mostly up to 57.5 µM; activation (upregulation): at the top concentration
# Excerpt: Assay Development and Screening Technology
# National Center for Advancing Translational Sciences (NCATS),
# National Institute of Health (NIH), Rockville, Maryland
# Cellular senescence (CS) is one of the hallmarks of aging and age-related diseases. Senescent cells are characterized by an irreversible growth arrest, an increase in senescence-associated beta-galactosidase (SA-beta-gal) activity and p16INK4a expression, an activation of the DNA damage response pathways, and the emergence of a senescence-associated secretory phenotype (SASP).
# Delta133p53alpha, a human/primate-specific p53 protein isoform, delays or inhibits the induction of CS and SASP in various types of human cells, including progeria-derived fibroblasts, primary normal astrocytes, and CD8+ T lymphocytes. Induction of delta133p53alpha with small molecule compounds may provide therapeutic opportunities for inhibition of senescence/SASP-associated pathologies in progeria syndromes, astrocyte-mediated neuroprotection in neurodegenerative diseases, and possibly prevention and treatment of a wider range of senescence- and aging-associated diseases.
# Here we report the development and validation of a cell-based quantitative high throughput screening (qHTS) assay in 1,536-well format. This qHTS assay uses the NCI-H358 cell line with doxycycline-inducible expression of enhanced green fluorescent protein (eGFP)-tagged delta133p53alpha, which allows efficient and highly quantitative measurement of the protein levels.
# PROTOCOL TABLE (as described by Inglese J, Shamu CE and Guy RK. 2007)
# SEQUENCE No. (e.g., 1, 2, 3, etc.); […] (e.g., Cells, Incubation, Reagent, etc.); VALUE; DESCRIPTION.
# 1; Cells; 4uL; 800 doxycycline treated cells / well in doxycycline-free media, 1536-well black, clear-bottom low base Aurora microplates.
# 2; Compounds; 23 nL; Kalypsis pin tool (Wako) equipped with 1536-well pin heads, 5-azacytidine positive control.
# 3; Incubation; 24 hr; 37C, 5% CO2; 95% relative humidity.
# 4; Aspiration; 1x; BioTek EL406 washer dispenser (Agilent).
# 5; Fixing; 3.5% paraformaldehyde, BioTek EL406 washer dispenser (Agilent).
# 6; Washing; 1x PBS; BioTek EL406 washer dispenser (Agilent).
# 7; Nuclei staining; 1:1000 dilution of Hoechst 33342 (Thermofisher), BioTek EL406 washer dispenser (Agilent).
# 8; Incubation; 20 min; in the dark at room temperature.
# 9; Washing; 2x, 1x PBS (ThermoFisher), BioTek EL406 washer dispenser (Agilent).
# 10; Reagent; 10 uL; 1x PBS per well, sealed with clear adhesive tape.
# 11; Detection; Fluorescence, Acumen eX3 laser scanning cytometer (STP Labtech), GFP filters […].
# NOTES (numbers refer to sequence numbers above).
# 1. NCI-H358 cells expressing eGFP-tagged delta133p53alpha were grown in T75 culture flasks and treated with doxycycline for 24h, at 10 ng/ml for eGFP-D133p53a cells (N-terminal cell) and 100 ng/ml for D133p53a-eGFP cells (C-terminal cells). Cells were trypsinized, counted using a Counted 3 Automated Cell Counter (Thermo Fisher), and diluted to a concentration of 200,000 cells/ml. A Multidrop Combi Reagent Dispenser (ThermoFisher) was used to dispense 800 cells/well in […] of doxycycline-free media, into 1536-well black/clear bottom low base plates (AuroraMicroplates).
# 2. After plating cells, 23 nl of compound library, DMSO vehicle control or positive control (5-azacytidine) were transferred by Pin Tool (Wako). The plate map layout was the same for each plate: (column 1) non-doxycycline treated cells + DMSO vehicle control; (column 2) doxycycline treated cells + DMSO vehicle control baseline; (column 3) doxycycline treated cells + positive control 57.5 uM final concentration 5-azacytidine; (column 4) doxycycline treated cells + serial dilution of 5-azacytidine, 16-point 1:2 titration spanning 1.8 nM to […] final concentration; (columns 5-48) doxycycline treated cells + titration of library compounds.
# 3. Cells were incubated at 37 °C, 5 % CO2, 95% RH with breathable metal lid for 24h.
# 4-10. […]
# Cellular tumor antigen p53 (Homo sapiens), sequence (P04637 whole entry, looked up): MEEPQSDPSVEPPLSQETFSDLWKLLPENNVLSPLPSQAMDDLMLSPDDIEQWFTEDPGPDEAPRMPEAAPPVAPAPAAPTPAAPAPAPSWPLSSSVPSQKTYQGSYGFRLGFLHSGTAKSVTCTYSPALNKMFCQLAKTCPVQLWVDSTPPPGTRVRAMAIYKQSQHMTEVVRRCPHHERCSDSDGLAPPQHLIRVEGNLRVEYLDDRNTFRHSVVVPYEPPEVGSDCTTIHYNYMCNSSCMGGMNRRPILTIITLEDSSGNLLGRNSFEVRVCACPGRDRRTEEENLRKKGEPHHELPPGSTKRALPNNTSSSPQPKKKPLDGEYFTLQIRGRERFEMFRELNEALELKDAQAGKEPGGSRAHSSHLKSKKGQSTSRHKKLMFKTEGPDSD
SMILES,activation (upregulation),Potency
CC(C)(CO)Cc1cc(C(C)(C)C)c(O)c(C(C)(C)C)c1,3% (inactive),–
C#C[C@]1(O)CC[C@H]2[C@@H]3CCC4=Cc5oncc5CC4(C)[C@H]3CCC21C (stereo not given in full),8.44% (inactive),–
CC[C@@]1(O)C(=O)OCc2c1cc1n(c2=O)Cc2cc3c(CN(C)C)c(O)ccc3nc2-1,–,4.85 µM (active)
Cc1ccc(S(=O)(=O)N[C@@H](Cc2ccccc2)C(=O)CCl)cc1,–,15.3 µM (active)
CC(=O)N[C@@H](CS)C(=O)O,-5.47% (inactive),–
N=S(=O)(O)Cc1noc2ccccc12,-6.26% (inactive),–
CCN(CC)CCCC(C)Nc1c2ccc(Cl)cc2nc2ccc(OC)cc12 (stereo not given),–,8.63 µM (active)
O=C(N[C@@H](Cc1ccccc1)C(=O)CCl)OCc1ccccc1,–,3.85 µM (active)
CN(C)S(=O)(=O)c1ccc2c(c1)/C(=C/c1cc3c([nH]1)CCCC3)C(=O)N2,–,0.769 µM (active)
Cc1cccc(-c2[nH]ncc2-c2ccc3ncccc3n2)n1,7.74% (inactive),–
COC(=O)Nc1nc2ccc(C(=O)c3cccs3)cc2[nH]1,43.6% (inactive),–
CCCC(=O)NCCc1c2n(c3ccc(OC)cc13)CCCc1ccccc1-2,10.5% (inactive),–
CCN1CCCC1CNC(=O)c1cc(S(=O)(=O)CC)c(N)cc1OC (stereo not given),27.8% (inactive),–
O=C1NCc2c1c1c3ccccc3[nH]c1c1[nH]c3ccccc3c21,–,27.3 µM (active)
CC(C)(C(=O)O)c1ccc(C(O)CCCN2CCC(C(O)(c3ccccc3)c3ccccc3)CC2)cc1 (stereo not given),6.95% (inactive),–
CC(C)(C)c1ccc(S(=O)(=O)/C=C/C#N)cc1,–,13.7 µM (active)
Nc1nc2ccc(Cl)cc2c2nc(-c3ccco3)nn12,29.5% (inactive),–
C[C@]12CC[C@@H]3c4ccc(O)cc4C[C@@H](CCCCCCCCCS(=O)CCCC(F)(F)C(F)(F)F)[C@H]3[C@@H]1CC[C@@H]2O (stereo not given in full),2.11% (inactive),–
Nc1nc(Cl)nc2c1ncn2[C@@H]1O[C@H](COP(=O)(O)OP(=O)(O)OP(=O)(O)O)[C@@H](O)[C@H]1O,-17.8% (inactive),–
C[n+]1cc2c3c(ccc2c2ccc4cc5c(cc4c21)OCO5)OCO3,–,0.968 µM (active)

SMILES,activation (upregulation),Potency
CC1CN(S(=O)(=O)c2cccc3cnccc23)CCN1 (stereo not given),0.467% (inactive),–
O=C(O)c1cc2cc(F)ccc2[nH]1,3.59% (inactive),–
COc1ccc(/C=C2\COc3ccc(C)cc3C2=O)cc1O,–,43.2 µM (active)
Brc1c(Br)c(Br)c2n[nH]nc2c1Br,0.507% (inactive),–
O=Nc1c(-c2c(O)[nH]c3cc(Br)ccc23)[nH]c2ccccc12,4.1% (inactive),–
COc1cc(/C=C(\C#N)C(=O)c2ccc(O)c(O)c2)cc(I)c1O,–,12.2 µM (active)
Cc1ccc(S(=O)(=O)/C=C/C#N)cc1,–,21.7 µM (active)
O=C1C(SCCO)=C(SCCO)C(=O)c2ccccc21,–,9.68 µM (active)
CC(C)(C)[C@]1(O)CCN2C[C@H]3c4ccccc4CCc4cccc(c43)[C@@H]2C1,–,inactive
Cn1cnc2c(NCc3ccccc3)nc(NCCO)nc21,3.46% (inactive),–
O=C1NC(=O)c2cc(Nc3ccccc3)c(Nc3ccccc3)cc21,–,9.68 µM (active)
CSc1ccccc1N1CCN(CCCCCC(=O)NC2CCCc3ccccc32)CC1 (stereo not given),21.1% (inactive),–
Cc1cc(C)c(/C=C2\C(=O)Nc3ccccc32)[nH]1,–,7.69 µM (active)
COc1cc2c(cc1OC)-c1cc(=Nc3c(C)cc(C)cc3C)n(C)c(=O)n1CC2,-16.1% (inactive),–
O=C1NC(=O)c2c1c(-c1ccccc1)cc1[nH]c3ccc(O)cc3c21,9.9% (inactive),–
Cn1c(=O)c2[nH]c(-c3ccccc3)nc2n(C)c1=O,18.6% (inactive),–
O=C(c1cc(O)c(O)c([N+](=O)[O-])c1)c1ccccc1F,3.4% (inactive),–
CN(C)CCCC1(c2ccc(F)cc2)OCc2cc(C#N)ccc21 (stereo not given),0.697% (inactive),–
CCN1CCCC1CNC(=O)c1cc(S(N)(=O)=O)ccc1OC (stereo not given),7.93% (inactive),–
Cn1cc(C2=C(c3ccc(Cl)cc3Cl)C(=O)NC2=O)c2ccccc21,–,0.968 µM (active)

# Source: PubChem BioAssay AID2060323 (National Center for Advancing Translational Sciences (NCATS), 2025)
